ZTA counter = counter-screen for EBNA-1 inhibitors: inhibitors of Epstein-Barr virus ZTA; inhibition, % at 11 µM; ZTA-DNA binding, fluorescence polarization; 0.15% of 320,000 active; P03206; in the data active = inhibition above about 33%
Target sequence (P03206 whole entry, looked up): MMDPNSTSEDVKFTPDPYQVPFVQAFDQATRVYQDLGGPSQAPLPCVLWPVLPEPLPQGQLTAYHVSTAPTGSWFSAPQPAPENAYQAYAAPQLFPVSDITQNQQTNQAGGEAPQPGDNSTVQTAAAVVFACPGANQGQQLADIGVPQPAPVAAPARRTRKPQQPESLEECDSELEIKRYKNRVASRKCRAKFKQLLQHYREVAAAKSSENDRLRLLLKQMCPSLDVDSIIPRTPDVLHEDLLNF
PolyA inh = yeast polyadenylation inhibition. S. cerevisiae SKY197-pL101 polyadenylation reporter, beta-gal luminescence; efflux-impaired pdr1/pdr3 knockout yeast; score 100 = 6 SD above DMSO. activity score, % at 12 µM. 0.02% of 300,000 active. AID 1875;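 active = lowest replicate activity score at least 50, where 100 means six control SD above control mean; inconclusive = lowest score under 50 but half or more replicates reach 50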;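 note: yeast exposed to compound for 9 h at 30 °C; higher score means more reporter readthrough which indicates perturbed polyadenylation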
NALP1 inh = inhibitors of NALP1 inflammasome in yeast | S. cerevisiae NALP1/ASC/caspase-1 growth, X-gal OD620, 72 h | 0.61% of 280,000 active | AID 2071 | inhibition, % at 10 µM; in the data active = inhibition mostly above about 24%, no sharp cut-off; inactive = mostly below about 32%
NLRP3 yeast inh = inhibitors of NALP3 inflammasome in yeast | AID 2825 | Yeast reconstituted NLRP3/ASC/caspase-1, beta-gal luminescence, 24 h | inhibition, % at 10 µM | 0.39% of 330,000 active;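 active = inhibition of 50% or more; inactive = inhibition below 50%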;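 note: plate controls were induced DMSO wells for no effect and uninduced yeast grown without galactose for full effect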
EBNA-1 inhibitor = blocks EBNA-1 binding to DNA | EBNA-1 DNA binding, fluorescence polarization | 0.34% of 300,000 active | inhibition, % at 14.8 µM; in the data active = inhibition above about 28%
dFosB act-1 = enhances mouse delta FosB homodimer DNA binding; purified delta FosB, TAMRA-CDK5 oligo fluorescence polarization; percent of positive-control signal above neutral wells; activation, % at 25 µM; 0.99% of 340,000 active;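 active = mean activation above about 17%, with every replicate also reaching it, limit read from the data, passing the limit was not always enough; inconclusive = only one of the two conditions met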
Target sequence (P13346 whole entry, looked up): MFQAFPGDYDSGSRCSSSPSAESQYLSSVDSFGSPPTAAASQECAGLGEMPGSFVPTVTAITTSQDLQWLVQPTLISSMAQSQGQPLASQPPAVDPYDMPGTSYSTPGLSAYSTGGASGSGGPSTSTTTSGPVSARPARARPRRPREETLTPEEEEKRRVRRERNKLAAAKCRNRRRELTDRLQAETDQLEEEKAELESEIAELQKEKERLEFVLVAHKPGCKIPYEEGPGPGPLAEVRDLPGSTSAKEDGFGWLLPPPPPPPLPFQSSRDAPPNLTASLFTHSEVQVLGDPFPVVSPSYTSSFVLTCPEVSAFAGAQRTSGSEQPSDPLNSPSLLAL
dFosB act-2 = enhances mouse delta FosB homodimer binding to DNA; shares compounds with dFosB act-1; purified delta FosB, TAMRA-CDK5 oligo fluorescence polarization; normalised: neutral wells 0, positive control 100; activation, % at 24.9 µM; 2,400 tested, under 10 active;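 active = highest replicate activation at or above 34% and every replicate reaching that threshold; inconclusive = meets only one of the two criteria; inactive = meets neither criterion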;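 note: higher polarization means more probe DNA bound by delta FosB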
* marks the source's active call; other numbers are inactive results. Rows were chosen to be rich in hits. Some 2.2% of all compounds tested hit in one or more screens of this group.

Results for COC(=O)Cn1ncc(N(C)Cc2ccccc2)c(Cl)c1=O ?
ZTA counter: -12; PolyA inh: 1; NALP1 inh: 13; NLRP3 yeast inh: -17; EBNA-1 inhibitor: -17; dFosB act-1: -2

How did c1ccc(-c2nnc(-c3ccccn3)nn2)nc1 do in these assays?
ZTA counter: -9; PolyA inh: 13; NLRP3 yeast inh: 11; EBNA-1 inhibitor: 3; dFosB act-1: -1

How did COc1ccc(C(C)NS(=O)(=O)Cc2ccccc2)cc1 (configuration not stated) do in these assays?
ZTA counter: -3; PolyA inh: -17; NALP1 inh: 0; NLRP3 yeast inh: 5; EBNA-1 inhibitor: -16; dFosB act-1: 1

Results for CC(=O)c1cn(CC(=O)Nc2ccc(C)cc2C)c2ccccc12 ?
ZTA counter: -10; PolyA inh: -4; NALP1 inh: 4; NLRP3 yeast inh: 0; EBNA-1 inhibitor: -11; dFosB act-1: 28*; dFosB act-2: 8

What do the screens show for `COc1ccc(-c2nc(Cc3ccc(Cl)cc3)no2)cc1OC`?
ZTA counter: 3; PolyA inh: -11; NALP1 inh: 42; NLRP3 yeast inh: 22; EBNA-1 inhibitor: 10; dFosB act-1: 50*; dFosB act-2: 0

What do the screens show for `COc1ccc(/C=C/C(=O)OCC(=O)Nc2cc(C(F)(F)F)ccc2Cl)cc1`?
ZTA counter: -11; PolyA inh: 5; NALP1 inh: 21; NLRP3 yeast inh: 3; EBNA-1 inhibitor: 2; dFosB act-1: 31*; dFosB act-2: 1

Results for O=C(/C=C/c1cccs1)Nc1cccc(NC(=O)/C=C/c2cccs2)n1 ?
ZTA counter: 0; PolyA inh: -15; NALP1 inh: 30; NLRP3 yeast inh: 18; EBNA-1 inhibitor: 2; dFosB act-1: 21*; dFosB act-2: -6

How did O=C(Nc1ccc(Cl)cc1)NN1CC(=O)N(c2cccc(C(F)(F)F)c2)CC1=O do in these assays?
ZTA counter: 11; PolyA inh: -16; NLRP3 yeast inh: 5; EBNA-1 inhibitor: 5; dFosB act-1: 31*; dFosB act-2: -1

How did COc1cccc(NC(=O)c2cc(C(=O)Nc3cccc(OC)c3)n(C)n2)c1 do in these assays?
ZTA counter: 9; PolyA inh: -5; NALP1 inh: 23; NLRP3 yeast inh: 19; EBNA-1 inhibitor: 2; dFosB act-1: 4

Results for CN(CCOc1ccccc1)CC(=O)Nc1ccc(S(=O)(=O)N2CCCC2)cc1 ?
ZTA counter: 1; PolyA inh: 31; NALP1 inh: 2; NLRP3 yeast inh: -3; EBNA-1 inhibitor: -8; dFosB act-1: -11

What do the screens show for `Cc1c(Cl)cccc1NC(=O)CC1Sc2ccccc2NC1=O` (configuration not stated)?
ZTA counter: 0; PolyA inh: -4; NALP1 inh: 15; NLRP3 yeast inh: -4; EBNA-1 inhibitor: -2; dFosB act-1: 46*; dFosB act-2: 2

Results for COc1ccc(OCc2nnc(NC(=O)Nc3ccc(F)cc3)s2)cc1 ?
ZTA counter: 26; PolyA inh: -8; NALP1 inh: 21; NLRP3 yeast inh: 1; EBNA-1 inhibitor: -2; dFosB act-1: 73*; dFosB act-2: -1

What do the screens show for `COC(=O)c1cccc(C(=O)N2CCCC(Nc3ccc(C)c(C)c3)C2)c1` (configuration not stated)?
ZTA counter: -6; PolyA inh: -2; NALP1 inh: 16; NLRP3 yeast inh: 3; EBNA-1 inhibitor: 3; dFosB act-1: -6

Results for CCN(C(=O)COC(=O)c1cccs1)c1c(N)n(Cc2ccccc2)c(=O)[nH]c1=O ?
ZTA counter: 10; PolyA inh: 3; NLRP3 yeast inh: 5; EBNA-1 inhibitor: -6; dFosB act-1: -2

Results for O=C(Nc1ccc(F)cc1)C1CCN(c2ncnc3c2nc2n3CCCCC2)CC1 ?
ZTA counter: -20; PolyA inh: -6; NALP1 inh: 1; NLRP3 yeast inh: 6; EBNA-1 inhibitor: -4; dFosB act-1: 48*; dFosB act-2: 3

How did CCOc1ccccc1NC(=S)N1CCN(c2cccc(OC)c2)CC1 do in these assays?
ZTA counter: -4; PolyA inh: 14; NALP1 inh: -17; NLRP3 yeast inh: 9; EBNA-1 inhibitor: 1; dFosB act-1: -10

Results for O=c1c2cc(N3CCOCC3)ccc2[nH]c(=S)n1Cc1ccco1 ?
ZTA counter: -8; PolyA inh: 22; NALP1 inh: 30; NLRP3 yeast inh: -1; EBNA-1 inhibitor: -1; dFosB act-1: -4

What do the screens show for `COc1cccc(C(=O)Nc2nnc(-c3ccc(Cl)cc3)o2)c1`?
ZTA counter: 0; PolyA inh: 23; NALP1 inh: 5; NLRP3 yeast inh: 29; EBNA-1 inhibitor: -4; dFosB act-1: 23*; dFosB act-2: -2

Results for CN1CCN(S(=O)(=O)c2ccc(Sc3nc4ccccc4[nH]3)c3nsnc23)CC1 ?
ZTA counter: -8; PolyA inh: 4; NALP1 inh: 21; NLRP3 yeast inh: 19; EBNA-1 inhibitor: -13; dFosB act-1: 40*; dFosB act-2: -8

What do the screens show for `O=C(Nc1ccc(OC(=O)c2ccccc2)c(-c2nc3ccccc3s2)c1)c1ccccc1`?
ZTA counter: -25; PolyA inh: -11; NALP1 inh: 1; NLRP3 yeast inh: 6; EBNA-1 inhibitor: -6; dFosB act-1: 18*; dFosB act-2: 6

How did CC(C)Sc1nnc(NC(=O)c2ccc3c(c2)OCO3)s1 do in these assays?
ZTA counter: 29; PolyA inh: -6; NALP1 inh: 15; NLRP3 yeast inh: -9; EBNA-1 inhibitor: 4; dFosB act-1: 1

How did O=C(C1CCC1)N1CCC(O)(c2cccc(F)c2)CC1 do in these assays?
ZTA counter: 1; PolyA inh: -2; NALP1 inh: 11; NLRP3 yeast inh: 5; EBNA-1 inhibitor: -5; dFosB act-1: -8

What do the screens show for `CN(C)S(=O)(=O)c1ccc(S(=O)(=O)NCc2ccc3c(c2)OCO3)cc1`?
ZTA counter: 3; PolyA inh: 19; NALP1 inh: 9; NLRP3 yeast inh: -1; EBNA-1 inhibitor: 14; dFosB act-1: 36*; dFosB act-2: -6

Results for Cc1ccc(NC(=O)Cn2c(O)c(N=NC(=O)c3ccncc3)c3ccccc32)cc1 ?
ZTA counter: 1; PolyA inh: 5; NALP1 inh: 2; NLRP3 yeast inh: 5; EBNA-1 inhibitor: -1; dFosB act-1: -6

Screens (PubChem)
